Test results published in PubChem BioAssay (EPA / NIEHS).
Active and inactive are the calls of the source. The calls were made as follows: active = hit-call score of the fitted dose curve at least 0.9, where 1 is the maximum; inactive = score below 0.9.

read-out: C-C motif chemokine 2 (Homo sapiens) (UniProt P13500); assay: BSK_KF3CT_MCP1: BioMAP Diversity Plus: KF3CT Assay for Monocyte Chemoattractant Protein 1 (MCP1/CCL2) Biomarker Activity (AID 2283073); conditions: primary human keratinocytes with fibroblasts; actives raise or lower the signal
Procedure, shortened: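 ELISA readout of MCP-1 after 24 h chemical dosing of a human skin primary co-culture of keratinocytes and foreskin fibroblasts. Activity was fitted in both directions against DMSO.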

Compound | outcome
OCCOCCO | inactive
CN(C)c1ccccc1 | inactive
CCOc1cccc(C2(N3CCN(c4ccccc4)CC3)CCC(C)CC2)c1 (stereo not drawn) | inactive
COC(=O)Nc1nc2ccccc2[nH]1 | inactive

read-out: Matrix Metallopeptidase 9 (MMP9), MMP9 (gene 4318); assay: BSK_KF3CT_MMP9: BioMAP Diversity Plus: KF3CT Assay for Matrix Metallopeptidase 9 (MMP9) Biomarker Activity (AID 2283074); conditions: primary human keratinocytes with fibroblasts; actives raise or lower the signal;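 as to AC50: MMP9 protein level quantified by ELISA in the co-culture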
Procedure, shortened: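 Human keratinocyte/foreskin fibroblast co-culture; compound added; 24 h; MMP-9 by ELISA; bidirectional fit vs DMSO baseline.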

Compound | outcome | AC50
Cc1ccc(N)cc1 | inactive | –
[O-][Cl+]O | inactive | –
O=[N+]([O-])c1ccc(Oc2ccc(Cl)cc2Cl)cc1 | – | 8.09 µM (active)
CN(C)c1ccc(C(=O)c2ccc(N(C)C)cc2)cc1 | inactive | –
CC(C)(C)C(O)(CCc1ccc(Cl)cc1)Cn1cncn1 (stereo not drawn) | inactive | –
Nc1ccc(N=Nc2ccccc2)cc1 | – | 20 µM (active)
CCOC(=O)[C@]1(c2ccccc2)Oc2ccccc2[C@@H]1N | – | 31 µM (active)
CO[C@@H]1[C@H](OC(=O)NC(=O)CCl)CC[C@]2(CO2)[C@H]1[C@@]1(C)O[C@@H]1CC=C(C)C | – | 6.36 µM (active)
O=P(OCCCl)(OCCCl)OCCCl | inactive | –
O=C1CCCO1 | inactive | –
CCN(CC)CCO | inactive | –
CCCCCOC(=O)c1ccccc1C(=O)OCCCCC | inactive | –
COc1cc(C=O)cc2c1[C@H](COC(N)=O)[C@]1(OC(C)=O)ON2C[C@H]2[C@@H]1N2C(C)=O | – | 2.07 µM (active)
CC(C)(C)OOC(C)(C)CCC(C)(C)OOC(C)(C)C | inactive | –
c1ccc2c(c1)-c1cccc3cccc-2c13 | – | 28.9 µM (active)
CS(=O)(=O)NC(=O)c1cc(Oc2ccc(C(F)(F)F)cc2Cl)ccc1[N+](=O)[O-] | inactive | –
OCCCl | inactive | –
[Cl-].[Cl-].[Hg+2] | – | 13.5 µM (active)
Clc1ccc(C(c2ccc(Cl)cc2)C(Cl)Cl)cc1 | – | 10.2 µM (active)
CCCCC(CC)COC(=O)c1ccc(C(=O)OCC(CC)CCCC)c(C(=O)OCC(CC)CCCC)c1 (stereo not drawn) | inactive | –
N#CC(Br)Br | inactive | –
Cn1cc(-c2ccccc2)c(=O)c(-c2cccc(C(F)(F)F)c2)c1 | inactive | –
O=C(N[C@H](c1ccccc1)[C@@H]1CN2CCC1CC2)c1c(Cl)ccc(C(F)(F)F)c1Cl | – | 41.7 µM (active)
OCCOCCO | inactive | –
CN(C)c1ccccc1 | inactive | –
CCOc1cccc(C2(N3CCN(c4ccccc4)CC3)CCC(C)CC2)c1 (stereo not drawn) | inactive | –
CCC[CH2][Sn]([Cl])([CH2]CCC)[CH2]CCC | – | 0.292 µM (active)
COC(=O)Nc1nc2ccccc2[nH]1 | inactive | –

read-out: urokinase plasminogen activator (uPA), PLAU (gene 5328); assay: BSK_KF3CT_uPA: BioMAP Diversity Plus: KF3CT Assay for urokinase plasminogen activator (uPA) Biomarker Activity (AID 2283075); conditions: primary human keratinocytes with fibroblasts; actives raise or lower the signal
Procedure, shortened: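 ELISA readout of uPA, analyzed for signal gain or loss relative to DMSO, from a human primary keratinocyte–foreskin fibroblast co-culture measured 24 h after chemical treatment.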

Compound | outcome | AC50
Cc1ccc(N)cc1 | inactive | –
[O-][Cl+]O | inactive | –
O=[N+]([O-])c1ccc(Oc2ccc(Cl)cc2Cl)cc1 | inactive | –
CN(C)c1ccc(C(=O)c2ccc(N(C)C)cc2)cc1 | inactive | –
CC(C)(C)C(O)(CCc1ccc(Cl)cc1)Cn1cncn1 (stereo not drawn) | inactive | –
Nc1ccc(N=Nc2ccccc2)cc1 | inactive | –
CCOC(=O)[C@]1(c2ccccc2)Oc2ccccc2[C@@H]1N | inactive | –
CO[C@@H]1[C@H](OC(=O)NC(=O)CCl)CC[C@]2(CO2)[C@H]1[C@@]1(C)O[C@@H]1CC=C(C)C | inactive | –
O=P(OCCCl)(OCCCl)OCCCl | inactive | –
O=C1CCCO1 | inactive | –
CCN(CC)CCO | inactive | –
CCCCCOC(=O)c1ccccc1C(=O)OCCCCC | inactive | –
COc1cc(C=O)cc2c1[C@H](COC(N)=O)[C@]1(OC(C)=O)ON2C[C@H]2[C@@H]1N2C(C)=O | – | 11.4 µM (active)
CC(C)(C)OOC(C)(C)CCC(C)(C)OOC(C)(C)C | inactive | –
c1ccc2c(c1)-c1cccc3cccc-2c13 | inactive | –
CS(=O)(=O)NC(=O)c1cc(Oc2ccc(C(F)(F)F)cc2Cl)ccc1[N+](=O)[O-] | inactive | –
OCCCl | inactive | –
[Cl-].[Cl-].[Hg+2] | – | 13.1 µM (active)
Clc1ccc(C(c2ccc(Cl)cc2)C(Cl)Cl)cc1 | – | 11.6 µM (active)
CCCCC(CC)COC(=O)c1ccc(C(=O)OCC(CC)CCCC)c(C(=O)OCC(CC)CCCC)c1 (stereo not drawn) | inactive | –
N#CC(Br)Br | inactive | –
Cn1cc(-c2ccccc2)c(=O)c(-c2cccc(C(F)(F)F)c2)c1 | inactive | –
O=C(N[C@H](c1ccccc1)[C@@H]1CN2CCC1CC2)c1c(Cl)ccc(C(F)(F)F)c1Cl | – | 42.7 µM (active)
OCCOCCO | inactive | –
CN(C)c1ccccc1 | inactive | –
CCOc1cccc(C2(N3CCN(c4ccccc4)CC3)CCC(C)CC2)c1 (stereo not drawn) | inactive | –
CCC[CH2][Sn]([Cl])([CH2]CCC)[CH2]CCC | – | 0.148 µM (active)
COC(=O)Nc1nc2ccccc2[nH]1 | inactive | –

read-out: CD40, CD40 (gene 958); assay: BSK_LPS_CD40: BioMAP Diversity Plus: LPS Assay for CD40 Biomarker Activity (AID 2283076); conditions: primary human HUVEC with PBMC; actives raise or lower the signal
Procedure, shortened: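 Cells were dosed, incubated 24 h, then assayed for CD40 by ELISA. Gain or loss of signal was analysed relative to DMSO controls. The culture paired human umbilical vein endothelium with peripheral blood mononuclear cells.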

Compound | outcome | AC50
Cc1ccc(N)cc1 | inactive | –
[O-][Cl+]O | inactive | –
O=[N+]([O-])c1ccc(Oc2ccc(Cl)cc2Cl)cc1 | – | 20 µM (active)
CN(C)c1ccc(C(=O)c2ccc(N(C)C)cc2)cc1 | – | 17 µM (active)
CC(C)(C)C(O)(CCc1ccc(Cl)cc1)Cn1cncn1 (stereo not drawn) | inactive | –
Nc1ccc(N=Nc2ccccc2)cc1 | inactive | –
CCOC(=O)[C@]1(c2ccccc2)Oc2ccccc2[C@@H]1N | – | 32.9 µM (active)
CO[C@@H]1[C@H](OC(=O)NC(=O)CCl)CC[C@]2(CO2)[C@H]1[C@@]1(C)O[C@@H]1CC=C(C)C | – | 3.77 µM (active)
O=P(OCCCl)(OCCCl)OCCCl | inactive | –
O=C1CCCO1 | inactive | –
CCN(CC)CCO | inactive | –
CCCCCOC(=O)c1ccccc1C(=O)OCCCCC | – | 20 µM (active)
COc1cc(C=O)cc2c1[C@H](COC(N)=O)[C@]1(OC(C)=O)ON2C[C@H]2[C@@H]1N2C(C)=O | – | 20 µM (active)
CC(C)(C)OOC(C)(C)CCC(C)(C)OOC(C)(C)C | inactive | –
c1ccc2c(c1)-c1cccc3cccc-2c13 | inactive | –
CS(=O)(=O)NC(=O)c1cc(Oc2ccc(C(F)(F)F)cc2Cl)ccc1[N+](=O)[O-] | inactive | –
OCCCl | inactive | –
[Cl-].[Cl-].[Hg+2] | – | 38.8 µM (active)
Clc1ccc(C(c2ccc(Cl)cc2)C(Cl)Cl)cc1 | – | 29 µM (active)
CCCCC(CC)COC(=O)c1ccc(C(=O)OCC(CC)CCCC)c(C(=O)OCC(CC)CCCC)c1 (stereo not drawn) | inactive | –
N#CC(Br)Br | inactive | –
Cn1cc(-c2ccccc2)c(=O)c(-c2cccc(C(F)(F)F)c2)c1 | inactive | –
O=C(N[C@H](c1ccccc1)[C@@H]1CN2CCC1CC2)c1c(Cl)ccc(C(F)(F)F)c1Cl | – | 19.5 µM (active)
OCCOCCO | inactive | –
CN(C)c1ccccc1 | inactive | –
CCOc1cccc(C2(N3CCN(c4ccccc4)CC3)CCC(C)CC2)c1 (stereo not drawn) | inactive | –
CCC[CH2][Sn]([Cl])([CH2]CCC)[CH2]CCC | – | 0.148 µM (active)
COC(=O)Nc1nc2ccccc2[nH]1 | inactive | –
